# Data published in the antibiotic and cytotoxicity screens of Wong et al. (2023).
# The campaign covered roughly 39,000 compounds. About 500 (1.3%) were called active. What follows is part of a selection rich in actives, with near analogues and random picks from the rest.
# Tested on: S. aureus RN4220
# Assay: growth inhibition call (relative growth <= 0.2)
# Conditions: 50 µM
row,SMILES,growth inhibition call
1,COC(=O)[C@@H]1N2C(=O)[C@@H](N3CC4=C[C@@H](C5CC5)n5c(=O)n(C)c(=O)n5[C@@H]4[C@@H]3[C@@H](O)Cc3ccccc3)[C@H]2SC1(C)C,inactive
2,Cc1noc(C)c1NC(=O)Nc1ccc2c(c1)CC(=O)N([C@H](C)CO)C[C@H](C)[C@H](CN(C)C(=O)Nc1ccc(C(F)(F)F)cc1)O2,inactive
3,CN1C(=O)c2cc(NC(=O)C3CCOCC3)ccc2OC[C@H]2O[C@@H](CC(=O)NCc3ccccc3F)CC[C@H]21,inactive
4,C[C@H]1CCCCO[C@H](CN(C)CC2CCCCC2)[C@@H](C)CN([C@@H](C)CO)C(=O)c2cc(NC(=O)CCC(F)(F)F)ccc2O1,inactive
5,C[C@@H]1CN([C@@H](C)CO)C(=O)c2cc(NS(C)(=O)=O)ccc2O[C@H]1CN(C)C(=O)Nc1ccccc1,inactive
6,O=C(N[C@@H](c1ccccc1)c1ccc2ccccc2n1)C1CCN(CCOc2ccc(Cl)cc2)CC1,active
7,CC=C(C(=CC)c1ccc(O)cc1)c1ccc(O)cc1,active
8,COc1ccc(CN(C)C[C@H]2OCCCC[C@H](C)Oc3ccc(NC(=O)c4ccccc4)cc3C(=O)N([C@@H](C)CO)C[C@@H]2C)cc1,inactive
9,C[C@@H]1CN([C@@H](C)CO)C(=O)c2cc(NC(=O)c3ccccc3)ccc2O[C@@H](C)CCCCO[C@H]1CN(C)Cc1ccc2c(c1)OCO2,inactive
10,NCC[S@@](=O)c1c(-c2ccc(F)cc2)[nH]c2ccccc12,inactive
11,C[C@H](CO)N1C[C@H](C)[C@@H](CN(C)Cc2ccc(C(=O)Nc3ccccc3N)cc2)Oc2c(NS(=O)(=O)c3cn(C)cn3)cccc2C1=O,inactive
12,COc1ccc2c3c([nH]c2c1)[C@H](CO)N(C[C@]13CN(CC2CCCCC2)C1)C(=O)Nc1cccc(c1)F,active
13,CC(=O)c1c(O)c(C)c(O)c2c1OC1=CC(=O)C(C(C)=O)C(=O)C12C (stereo unspecified),active
14,CCOC(=O)CC1=NNC(=N)SC1,inactive
15,COc1ccc(S(=O)(=O)N(C)C[C@@H]2Oc3ccc(NC(=O)c4ccncc4)cc3C(=O)N([C@H](C)CO)C[C@H]2C)cc1,inactive
16,C[C@@H]1CN([C@H](C)CO)C(=O)c2c(c3ccccc3n2C)-c2ccccc2CO[C@@H]1CN(C)Cc1ccc(C(=O)O)cc1,inactive
17,O=C(Nc1nc(OCCN2CCCC2=O)cnc1-c1cc(Cl)cc(Cl)c1)c1cc2ccccc2s1,inactive
18,CS(=O)(=O)c1ccc(C(O)C(CF)NC(=O)C(Cl)Cl)cc1 (stereo unspecified),active
19,COc1ccc2c3c([nH]c2c1)[C@H](CO)N(Cc1ccc(cc1)Cl)C[C@]13CCN(CC1)Cc1nccs1,inactive

row,SMILES,growth inhibition call
1,C[C@@H]1CCCCO[C@@H](CN(C)C(=O)Nc2ccccc2)[C@@H](C)CN([C@@H](C)CO)C(=O)c2cc(NC(=O)Nc3ccc(C(F)(F)F)cc3)ccc2O1,inactive
2,C[C@H]1CN([C@@H](C)CO)C(=O)Cc2cc(NS(=O)(=O)c3ccc(F)cc3)ccc2O[C@@H]1CN(C)C(=O)Nc1cccc2ccccc12,inactive
3,CN1CCN(c2c(F)cc3c(=O)c(C(=O)O)cn4c3c2SCC4)CC1,active
4,Cn1cnc(CCNC(=O)C[C@H]2CC[C@@H]3[C@H](COC[C@@H](O)CN3C(=O)Nc3ccc(C(F)(F)F)cc3)O2)c1,inactive
5,O=C(CCCN1CCC(O)(c2ccc(Cl)cc2)CC1)c1ccc(F)cc1,inactive
6,Cn1c(=O)c2c(nc(NCCO)n2C)n(C)c1=O,inactive
7,CC(=O)N(C)C1(c2ccccc2)CCN(CCC[C@]2(c3ccc(Cl)c(Cl)c3)CCCN(C(=O)c3ccccc3)C2)CC1,inactive
8,COc1ccc(S(=O)(=O)Nc2ccc3c(c2)CC(=O)N([C@@H](C)CO)C[C@H](C)[C@@H](CN(C)S(C)(=O)=O)O3)cc1,inactive
9,O=C(C[C@@H]1CC[C@@H]2[C@H](COC[C@@H](O)CN2C(=O)Nc2ccc(Cl)c(Cl)c2)O1)NCc1ccc(Cl)c(Cl)c1,inactive
10,CCCC#Cc1cnc2c(c1)C(=O)N([C@@H](C)CO)C[C@H](C)[C@@H](CN(C)C(=O)c1ccc3c(c1)OCO3)O2,inactive
11,O=C([C@H]1[C@H](CO)[C@H]2Cn3c(cccc3=O)[C@@H]1N2CC1CCCC1)N1CCOCC1,inactive
12,C[C@H](CO)N1C[C@H](C)[C@H](CN(C)Cc2ccncc2)OCCCC[C@H](C)Oc2ccc(NC(=O)C3CCCCC3)cc2C1=O,inactive
13,C[C@@H]1CN([C@@H](C)CO)S(=O)(=O)c2ccc(-c3cccc(C#N)c3)cc2O[C@H]1CN(C)C(=O)c1cccnc1,inactive
14,O=C(Nc1ccc([N+](=O)[O-])cc1Cl)c1cc(Cl)ccc1O,inactive
15,Cc1ccc(C(=O)O)c(=O)n1C,inactive
16,Nc1nnc(-c2ccc([N+](=O)[O-])o2)o1,active
17,COc1ccc(S(=O)(=O)N(C)C[C@@H]2Oc3ccc(NC(=O)c4ccncc4)cc3C(=O)N([C@H](C)CO)C[C@@H]2C)cc1,inactive
18,Cc1noc(C)c1NC(=O)N(C)C[C@@H]1Oc2ccc(NS(=O)(=O)c3cn(C)cn3)cc2CC(=O)N([C@H](C)CO)C[C@@H]1C,inactive
19,C=CCOC(=O)[C@@H]1[C@H]2C(=O)O[C@H](c3ccccc3)[C@H](c3ccccc3)N2[C@H](c2ccc(OCCOC(=O)[C@@H]3C[C@@H]4C(=O)N[C@@H](Cc5ccccc5)C(=O)N4[C@@H]3c3ccc(O)cc3)cc2)[C@@]12C(=O)Nc1ccccc12,inactive

row,SMILES,growth inhibition call
1,COc1ccc(CN(C)C[C@@H]2Oc3ccc(NC(=O)Nc4ccc(C(F)(F)F)cc4)cc3C(=O)N([C@H](C)CO)C[C@@H]2C)cc1,active
2,O=C(CCCCC(=O)N/N=C/c1cc(I)cc(I)c1O)NO,active
3,O=c1[nH]c(=O)n(C2CC(O)C(CO)O2)cc1I (stereo unspecified),inactive
4,COc1ccc(CNC(=O)C[C@@H]2C[C@H]3c4cc(NC(=O)NC5CCCC5)ccc4O[C@H]3[C@@H](CO)O2)cc1,inactive
5,C[C@@H]1CN([C@H](C)CO)C(=O)c2cc(NC(=O)Nc3ccc(C(F)(F)F)cc3)ccc2O[C@@H](C)CCCCO[C@@H]1CN(C)S(=O)(=O)c1cn(C)cn1,inactive
6,COc1cccc(-c2cn(CC[C@H]3CC[C@H](NC(=O)CN(C)C)[C@@H](CO)O3)nn2)c1,inactive
7,COc1ccc(S(=O)(=O)Nc2ccc3c(c2)C(=O)N([C@@H](C)CO)C[C@@H](C)[C@H](CN(C)Cc2ccc(C(F)(F)F)cc2)OCCCC[C@H](C)O3)cc1,inactive
8,C[C@H](CO)N1C[C@H](C)[C@@H](CN(C)Cc2ccc(Oc3ccccc3)cc2)Oc2ccc(NS(=O)(=O)c3ccc(F)cc3)cc2C1=O,inactive
9,C[C@@H](C[N+](C)(C)C)OC(N)=O,inactive
10,C[C@H](CO)N1C[C@H](C)[C@@H](CN(C)Cc2ccncc2)Oc2c(NS(=O)(=O)c3cn(C)cn3)cccc2C1=O,inactive
11,CCN(CC)c1ccc(N2CC=C[C@@]34O[C@@H]5C=CCCOC(=O)[C@@H]5[C@H]3C(=O)N([C@@H](C)CO)[C@@H]4C2=O)cc1,inactive
12,Cc1noc(C)c1NC(=O)Nc1cccc2c1O[C@H](CN(C)Cc1ccc(C(=O)Nc3ccccc3N)cc1)[C@@H](C)CN([C@H](C)CO)C2=O,inactive
13,Cc1cn2nc([C@@H]3CCCCN3C(=O)c3cc(Cl)ccc3NS(C)(=O)=O)cc2nc1N1CC[C@H](N)C1,inactive
14,C[C@H](CO)N1C[C@H](C)[C@@H](CN(C)S(=O)(=O)c2cn(C)cn2)Oc2ccc(NC(=O)C3CC3)cc2C1=O,inactive
15,COc1cc(O)c(C(=O)O)c(O)c1,inactive
16,C[C@H]1CN([C@@H](C)CO)C(=O)c2cccc(NC(=O)Nc3ccc(C(F)(F)F)cc3)c2O[C@H]1CN(C)C(=O)Nc1ccc(F)cc1,inactive
17,Cl.NC1CCN(c2c(F)cc3c(=O)c(C(=O)O)cn(C4CC4)c3c2Cl)C1 (stereo unspecified),active
18,Cc1cc(O)c(C(=O)NC(C(=O)NC2C(=O)N3C(C(=O)O)=C(CSc4nnnn4C)CSC23)c2ccc(O)cc2)cn1 (stereo unspecified),active
